Test [1] is described as follows: NCI Yeast Anticancer Drug Screen. Data for the rad50 strain (AID 155).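 Further: 0% = growth of vehicle-only cultures of the same strain.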 As to conditions: S. cerevisiae rad50 strain growth inhibition; at 50.0 µM; stronger effect = higher value. The method in brief:
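Relative growth inhibition (compound vs vehicle) was measured in yeast with a defined repair-gene alteration.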

Test [2] is described as follows: NCI Yeast Anticancer Drug Screen. Data for the mec2-1 strain (AID 157). As to conditions: S. cerevisiae mec2-1 strain, at 50.0 µM, stronger effect = higher value. The method in brief: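 Each compound was tested on mec2-1 yeast, a strain altered in DNA damage repair or cell cycle control. Growth inhibition is reported relative to vehicle.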
Test [3] is described as follows: NCI Yeast Anticancer Drug Screen. Data for the sgs1 mgt1 strain (AID 161).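 Further: 0% = growth of cultures given vehicle only.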 As to conditions: S. cerevisiae sgs1 mgt1 strain, at 50.0 µM, stronger effect = higher value. The method in brief:
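Mutant yeast exposed to compound; growth scored against vehicle-only wells.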

A short description of test [4]: NCI Yeast Anticancer Drug Screen. Data for the cln2 rad14 strain (AID 165).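 Further: 0% = growth equal to vehicle treated cultures.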 To be noted: S. cerevisiae cln2 rad14 strain, at 50.0 µM, stronger effect = higher value. The method in brief: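 Test compounds were added to cln2 rad14 yeast cultures; inhibition of growth was then determined by comparison with vehicle treatment.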
Test [5] in a line: NCI Yeast Anticancer Drug Screen. Data for the bub3 strain (AID 167). To be noted: S. cerevisiae bub3 mutant strain, at 50.0 µM, stronger effect = higher value. A digest of the protocol:
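Screening used yeast with an engineered genetic alteration affecting cell cycle control. Compound-exposed cultures were compared with vehicle cultures, and reduced growth was taken as inhibition.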

Test [6] is described as follows: NCI Yeast Anticancer Drug Screen. Data for the mlh1 rad18 strain (AID 175). To be noted: S. cerevisiae mlh1 rad18 strain growth inhibition; at 50.0 µM; stronger effect = higher value. The method in brief: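 Inhibition values reflect reduced growth of mutant yeast versus vehicle-treated controls following compound exposure; the mutations affect DNA damage repair.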

Each structure is given as a SMILES string. About 79,000 compounds went through this panel and 15% of them were active in at least one assay; those are over-represented in the sample as a whole. Unmarked numbers belong to inactive results. Activity calls are given as the source filed them. No stated cut-off is given here; in the data, active means growth inhibition above about 70%; inactive means the rest.

Consider `Cn1c(=O)c2[nH]c(N/N=N/c3nncs3)nc2n(C)c1=O`, for which the growth inhibition in test [1] was -67.5%; in test [2], -117%; in test [3], -51.9%; in test [4] it was -19.8%; in test [5], -19.4%; in test [6], -117%.
As for `CCCNC(=O)Nc1ccc(Nc2ccccc2)cc1`, the growth inhibition in test [1] was 5.9%; in test [2] it was 2.5%; in test [3] it was -0.5%; in test [4], 4.4%; in test [5], 18.2%; in test [6] it was 2%.
In the case of `COc1cc(CNc2nc3c(N)cc(C(F)(F)F)cc3nc2-c2ccccc2)cc(OC)c1OC`, the growth inhibition in test [1] is 0.25%; in test [2], -9.35%; in test [3] it was 6.6%; in test [4], 17.6%; in test [5], -11.3%; in test [6], -25.6%.
Turning to `COc1cc2ccnc(CCCc3nccc4cc(OC)c(OC)cc34)c2cc1OC`, the growth inhibition is -30.1% in test [1]; -4.05% in test [2]; -27.4% in test [3]; -1.9% in test [4]; -1.75% in test [5]; -9.3% in test [6].
As for `CCN(CC)CC(C)(C)C(=O)/C=C/c1ccc(C)cc1`, the growth inhibition is 39.5% in test [1]; 12.8% in test [2]; 57.5% in test [3]; 3.9% in test [4]; -13.4% in test [5]; 19.9% in test [6].
As for `CCOC(=O)NC(C)(C)CC(C)(C)C`, the growth inhibition is -0.6% in test [1]; -17.6% in test [2]; -4.7% in test [3]; 11.9% in test [4]; -18.6% in test [5]; 17.4% in test [6].
Regarding `c1ccc(CCCCc2ccccc2)cc1`, the growth inhibition in test [1] is 25.1%; in test [2], 3.2%; in test [3] it was 14.1%; in test [4], 6.4%; in test [5], 3.35%; in test [6] it was 11.4%.
Regarding `O=C1c2ccccc2C(=O)N1CNc1cccc(NCN2C(=O)c3ccccc3C2=O)c1`, the growth inhibition in test [1] was -3.9%; in test [2], -11.7%; in test [3], -9.75%; in test [4], 16.1%; in test [5], 1.2%; in test [6] it was -2.15%.
In the case of `CC(=O)Oc1cc(OC(C)=O)c(OC(C)=O)c2c1CCCC2`, the growth inhibition in test [1] is 6.45%; in test [2], 14.8%; in test [3], 6.65%; in test [4] it was -91.1%; in test [5], 16.4%; in test [6], 56.7%.
Take `CCOC(CCc1c(C)nc[nH]c1=O)OCC`: the growth inhibition was -1.8% in test [1]; 3.7% in test [2]; -2.35% in test [3]; -35.4% in test [4]; 16.2% in test [5]; -7.9% in test [6].
`NC(=O)COc1ccccc1`: the growth inhibition in test [1] is -14.5%; in test [2], -8.75%; in test [3], -1.1%; in test [4] it was 14.6%; in test [5], -0.15%; in test [6] it was 27.9%.
With `C(CCC[Si]12OCCN(CCO1)CCO2)CC[Si]12OCCN(CCO1)CCO2`, the growth inhibition in test [1] was 6%; in test [2], -1.8%; in test [3], 20.1%; in test [4] it was 11.9%; in test [5], -1.45%; in test [6] it was 1.1%.
Turning to `CCCCCCCCCC(=O)N/N=C/c1cccs1`, the growth inhibition in test [1] is 0.95%; in test [2], 24.2%; in test [3] it was 3.9%; in test [4], -12.7%; in test [5], 35.8%; in test [6] it was 15.3%.
`Nc1nc(N)nc(C2C=CCCC2)n1` (configuration not stated): the growth inhibition in test [1] is -19.6%; in test [2], 1.85%; in test [3], -13%; in test [4], -32.6%; in test [5], -11.4%; in test [6] it was -18.1%.
As for `O=C(O)c1cc(C(=O)O)cc(S(=O)(=O)N2CCOCC2)c1`, the growth inhibition in test [1] was -2.1%; in test [2] it was 3.25%; in test [3], -3.8%; in test [4], -37.8%; in test [5] it was 6.05%; in test [6], -16.2%.
For `O=c1[nH]c(=O)c2ncn(C3OC(CO)C(O)C3O)c2[nH]1.O=c1[nH]c(=O)c2ncn(C3OC(CO)C(O)C3O)c2[nH]1.[NH2-].[NH2-].[Pt+2]` (configuration not stated), the growth inhibition in test [1] was 3.35%; in test [2] it was 33.5%; in test [3] it was 41.7%; in test [4], 3.55%; in test [5] it was -8.5%; in test [6], 40.4%.
`COc1ccc2[nH]c3c(c(=O)c2c1)CCCC3`: the growth inhibition in test [1] was -1.15%; in test [2], -12.9%; in test [3] it was 2.85%; in test [4], -6.2%; in test [5], 5.8%; in test [6], -12.7%.
`C#CCN(C)Cc1cc(OC)c(OC)c(OC)c1`: the growth inhibition in test [1] was -43.2%; in test [2], -0.75%; in test [3], 6.55%; in test [4], -10.9%; in test [5] it was 7.65%; in test [6] it was 14.4%.
`C/C1=C/C(C)CC(C)OC(=O)C(C)NC(=O)C(Cc2ccc(O)c(I)c2)N(C)C(=O)C(C)NC(=O)C(C)C1` (configuration not stated): the growth inhibition is 92.8% (active) in test [1]; 93.7% (active) in test [2]; 52.4% in test [3]; 90.7% (active) in test [4]; 92.8% (active) in test [5]; 91.2% (active) in test [6].
As for `O=CC1OC(c2ccccc2)OC1C1OC(c2ccccc2)OC1C=O` (configuration not stated), the growth inhibition in test [1] is 19.4%; in test [2], 13.7%; in test [3] it was 19.2%; in test [4] it was -22.6%; in test [5], 17.9%; in test [6], 22.8%.
As to `CCCCCCCCCCCCOP(=O)(CC(=O)NCc1cc(C(C)(C)C)c(O)c(C(C)(C)C)c1)OCCCCCCCCCCCC`, the growth inhibition in test [1] was -1.55%; in test [2], 3.3%; in test [3] it was 21.9%; in test [4] it was -7.3%; in test [5], -2.9%; in test [6] it was -9.9%.
In the case of `CC(=O)NCc1cc2c3c(c1)CCCN3CCC2`, the growth inhibition in test [1] was 6%; in test [2], -7.15%; in test [3], 4.15%; in test [4] it was -32.5%; in test [5] it was 0.1%; in test [6], -4.8%.
As to `O=C(COc1ccc(F)cc1)OCCO`, the growth inhibition in test [1] was 13.9%; in test [2], -20.9%; in test [3], -2.55%; in test [4] it was -33.2%; in test [5], -15.3%; in test [6], -18.9%.
Regarding `O=[N+]([O-])c1ccc2nc(-c3ccccc3[N+](=O)[O-])[nH]c2c1`, the growth inhibition in test [1] was 0.2%; in test [2] it was 0.85%; in test [3], 2.5%; in test [4] it was -49.5%; in test [5], -7.35%; in test [6] it was -5.15%.
In the case of `Oc1cc(O)c2c(c1)O[C@@H](c1ccc(O)c(O)c1)[C@H](O)C2`, the growth inhibition is 5.75% in test [1]; -37.4% in test [2]; 0.2% in test [3]; 6.15% in test [4]; -12.7% in test [5]; 7.55% in test [6].
In the case of `O=CNC1CCCCC1c1ccc(C2CCCCC2NC=O)cc1` (configuration not stated), the growth inhibition in test [1] is -12.1%; in test [2], 9.1%; in test [3], -2.35%; in test [4], -1.55%; in test [5] it was 6.2%; in test [6], 22.8%.
Consider `CCC(C)OC(=S)S.[Ag]` (configuration not stated), for which the growth inhibition in test [1] is 5.25%; in test [2], -7.2%; in test [3], 0.7%; in test [4], -9.4%; in test [5], -1.85%; in test [6] it was 10.7%.
Consider `Cc1ccc(C(=O)N/N=C/c2ccc3ccccc3c2)cc1`, for which the growth inhibition in test [1] is -1%; in test [2] it was -13.2%; in test [3], -5.25%; in test [4], -13.8%; in test [5] it was 33.4%; in test [6] it was -5.3%.
On to `CC(=O)N1CCNC(c2ccccc2)C1(C)C` (configuration not stated), for which the growth inhibition in test [1] is -3.05%; in test [2] it was -6.95%; in test [3], -11.3%; in test [4] it was -9.3%; in test [5], -13.4%; in test [6], 3.85%.
Take `CC(=O)Nc1ccc(O)c(CN2CCN(c3ccccc3)CC2)c1`: the growth inhibition in test [1] was 33.1%; in test [2], 16%; in test [3], 17.6%; in test [4] it was 47.2%; in test [5], 12.1%; in test [6], 20.3%.
Regarding `Cc1ccc2ccc(C)nc2c1`, the growth inhibition is 15.8% in test [1]; -23.7% in test [2]; -5.85% in test [3]; 7.15% in test [4]; 18.2% in test [5]; -22.9% in test [6].
Regarding `[Cu+2].[Cu+2].[O-]c1ccccc1C=Nc1ccccc1[O-].[O-]c1ccccc1C=Nc1ccccc1[O-]`, the growth inhibition in test [1] was 7.25%; in test [2], -0.95%; in test [3], -1.2%; in test [4], 16.9%; in test [5], 2.1%; in test [6], 1.55%.
Consider `COC(=O)c1cc2ccc(O)c(O)c2cn1`, for which the growth inhibition in test [1] is 41.1%; in test [2], 25.8%; in test [3], 60.3%; in test [4], 18.9%; in test [5], 62.4%; in test [6] it was 24.9%.
Consider `Clc1cccc[n+]1CCc1ccccc1`, for which the growth inhibition was 9.4% in test [1]; 22.9% in test [2]; 5.3% in test [3]; -4.55% in test [4]; 7.55% in test [5]; 44% in test [6].
For `COc1cc(COC(=O)c2ccc(CSc3ccc(Cl)cc3)o2)cc(OC)c1OC`, the growth inhibition is -19.4% in test [1]; -33% in test [2]; -0.75% in test [3]; -8.4% in test [4]; -13.9% in test [5]; -10.8% in test [6].
On to `N#CCSc1c(-c2ccccc2)c(=O)n(-c2ccccc2)c(=S)n1-c1ccccc1`, for which the growth inhibition in test [1] was 20.7%; in test [2] it was -17.9%; in test [3], -2.3%; in test [4], -16.8%; in test [5], -20.6%; in test [6] it was -0.65%.
On to `c1ccc(-c2ccccc2-c2ccccc2)cc1`, for which the growth inhibition is 18.1% in test [1]; -4.8% in test [2]; 10.6% in test [3]; -2.75% in test [4]; -8.15% in test [5]; 20.8% in test [6].

Values taken from PubChem BioAssay (NCI).
